This is an account of results in the supplement of paper PMC11732987, “Enantioselective OTUD7B fragment discovery through chemoproteomics screening and high-throughput optimisation” (Communications Chemistry, 2025).

What all share (assay): log2 ratio of Biotin-Ahx-Ub-VS probe labelling (fragment/DMSO); higher = less target engagement (more negative = stronger competition), active = hit call of the paper (q ≤ 0.05, log2 ratio ≤ -1)
Holding throughout (details): compound concentration: 200 uM; treatment time: 3 h

One assay has as its target T1, OTUD6B (UniProt Q8N6M0).
T1 sequence (whole entry): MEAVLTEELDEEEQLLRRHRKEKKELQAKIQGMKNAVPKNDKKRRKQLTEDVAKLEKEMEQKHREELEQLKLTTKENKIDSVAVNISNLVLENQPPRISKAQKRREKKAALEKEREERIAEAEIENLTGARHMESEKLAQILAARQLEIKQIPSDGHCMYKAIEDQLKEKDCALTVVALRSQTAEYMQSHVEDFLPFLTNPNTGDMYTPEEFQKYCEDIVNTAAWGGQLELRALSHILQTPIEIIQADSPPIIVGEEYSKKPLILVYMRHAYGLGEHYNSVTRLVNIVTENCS
A digest of the protocol: (§1)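 Labelling with Biotin-Ahx-Ub-VS (0.5 µM final, 1 h) followed a 3 h triplicate treatment of HEK293T lysate (495 µg per sample, Tris/CHAPS/IGEPAL buffer with protease inhibitors) with fragment at 200 µM or vehicle. Labelled DUBs were NeutrAvidin-enriched, digested with LysC and trypsin, and run by diaPASEF LC-MS/MS. The values, average log2 fragment/vehicle ratios by unpaired t-test, come from global-median-normalised Spectronaut label-free quantities. Proteins with ≥2 unique peptides were used.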

The target in another assay is T2, OTUD7B (UniProt Q6GQQ9).
T2 sequence (whole entry): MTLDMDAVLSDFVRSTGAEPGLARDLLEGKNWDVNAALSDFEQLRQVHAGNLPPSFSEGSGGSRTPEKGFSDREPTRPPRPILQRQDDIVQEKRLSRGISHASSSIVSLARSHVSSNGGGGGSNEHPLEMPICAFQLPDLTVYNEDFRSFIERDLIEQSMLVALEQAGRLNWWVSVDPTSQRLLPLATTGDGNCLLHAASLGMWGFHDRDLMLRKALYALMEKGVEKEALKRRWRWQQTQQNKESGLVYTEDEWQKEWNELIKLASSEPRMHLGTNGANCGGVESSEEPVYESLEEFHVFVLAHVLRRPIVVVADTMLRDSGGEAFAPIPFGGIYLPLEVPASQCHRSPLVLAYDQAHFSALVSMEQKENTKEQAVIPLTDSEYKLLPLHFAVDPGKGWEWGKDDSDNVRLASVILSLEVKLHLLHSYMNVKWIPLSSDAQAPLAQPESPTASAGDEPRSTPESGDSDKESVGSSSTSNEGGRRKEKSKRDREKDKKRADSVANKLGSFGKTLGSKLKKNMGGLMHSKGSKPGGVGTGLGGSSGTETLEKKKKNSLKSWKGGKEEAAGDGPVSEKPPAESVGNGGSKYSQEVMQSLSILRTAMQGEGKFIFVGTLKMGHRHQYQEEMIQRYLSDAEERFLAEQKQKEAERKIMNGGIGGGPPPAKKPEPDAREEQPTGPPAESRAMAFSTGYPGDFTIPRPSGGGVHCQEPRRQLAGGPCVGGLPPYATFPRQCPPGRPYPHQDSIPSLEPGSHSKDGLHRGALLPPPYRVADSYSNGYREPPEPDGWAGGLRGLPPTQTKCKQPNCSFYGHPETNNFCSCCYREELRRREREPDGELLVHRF
The gist of the method: as §1

In a further assay the target is PRPF8 (UniProt Q6P2Q9). A digest of the protocol:
as §1

A further assay concerns the target T3, PSMD7 (UniProt P51665).
T3 sequence (whole entry): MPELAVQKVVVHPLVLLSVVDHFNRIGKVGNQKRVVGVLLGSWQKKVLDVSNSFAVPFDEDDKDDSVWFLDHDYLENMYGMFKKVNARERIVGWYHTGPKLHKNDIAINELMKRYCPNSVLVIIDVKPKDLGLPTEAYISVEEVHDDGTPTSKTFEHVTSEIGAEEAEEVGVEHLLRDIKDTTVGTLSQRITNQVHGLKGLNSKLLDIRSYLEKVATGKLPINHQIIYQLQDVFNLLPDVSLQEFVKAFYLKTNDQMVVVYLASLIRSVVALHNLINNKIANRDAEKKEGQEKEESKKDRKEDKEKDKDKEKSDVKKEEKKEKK
The gist of the method:
as §1

The target in a further assay is UCHL1 (UniProt P09936). A digest of the protocol: as §1
Chain of UCHL1 (P09936 whole entry, looked up): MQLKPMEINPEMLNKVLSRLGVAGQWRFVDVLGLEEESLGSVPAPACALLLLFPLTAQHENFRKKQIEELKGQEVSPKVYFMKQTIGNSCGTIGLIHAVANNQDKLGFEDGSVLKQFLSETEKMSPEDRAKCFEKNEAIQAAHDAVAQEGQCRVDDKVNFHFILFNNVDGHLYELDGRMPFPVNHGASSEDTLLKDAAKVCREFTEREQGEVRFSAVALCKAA
Another assay addresses T4, UCHL3 (UniProt P15374).
T4 sequence (whole entry): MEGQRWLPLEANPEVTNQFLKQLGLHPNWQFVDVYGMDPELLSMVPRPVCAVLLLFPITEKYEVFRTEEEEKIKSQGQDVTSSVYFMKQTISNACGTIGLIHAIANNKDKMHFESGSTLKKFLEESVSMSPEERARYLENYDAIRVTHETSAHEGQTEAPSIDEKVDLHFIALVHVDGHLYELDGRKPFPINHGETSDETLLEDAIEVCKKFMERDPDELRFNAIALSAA
The gist of the method:
as §1

The next assay deals with T5, UCHL5 (UniProt Q9Y5K5).
T5 sequence (whole entry): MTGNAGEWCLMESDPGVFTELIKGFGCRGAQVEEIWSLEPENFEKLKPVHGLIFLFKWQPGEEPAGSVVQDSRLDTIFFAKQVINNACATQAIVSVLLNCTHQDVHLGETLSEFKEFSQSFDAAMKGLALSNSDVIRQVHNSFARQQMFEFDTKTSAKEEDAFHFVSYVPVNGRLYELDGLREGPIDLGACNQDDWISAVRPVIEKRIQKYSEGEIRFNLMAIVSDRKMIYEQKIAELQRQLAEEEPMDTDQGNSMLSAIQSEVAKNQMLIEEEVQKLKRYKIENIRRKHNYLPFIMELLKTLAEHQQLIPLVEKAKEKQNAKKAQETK
The gist of the method:
as §1

For another assay, the target named is USP10 (UniProt Q14694). A digest of the protocol:
as §1

The next assay has as its target T6, USP15 (UniProt Q9Y4E8).
T6 sequence (whole entry): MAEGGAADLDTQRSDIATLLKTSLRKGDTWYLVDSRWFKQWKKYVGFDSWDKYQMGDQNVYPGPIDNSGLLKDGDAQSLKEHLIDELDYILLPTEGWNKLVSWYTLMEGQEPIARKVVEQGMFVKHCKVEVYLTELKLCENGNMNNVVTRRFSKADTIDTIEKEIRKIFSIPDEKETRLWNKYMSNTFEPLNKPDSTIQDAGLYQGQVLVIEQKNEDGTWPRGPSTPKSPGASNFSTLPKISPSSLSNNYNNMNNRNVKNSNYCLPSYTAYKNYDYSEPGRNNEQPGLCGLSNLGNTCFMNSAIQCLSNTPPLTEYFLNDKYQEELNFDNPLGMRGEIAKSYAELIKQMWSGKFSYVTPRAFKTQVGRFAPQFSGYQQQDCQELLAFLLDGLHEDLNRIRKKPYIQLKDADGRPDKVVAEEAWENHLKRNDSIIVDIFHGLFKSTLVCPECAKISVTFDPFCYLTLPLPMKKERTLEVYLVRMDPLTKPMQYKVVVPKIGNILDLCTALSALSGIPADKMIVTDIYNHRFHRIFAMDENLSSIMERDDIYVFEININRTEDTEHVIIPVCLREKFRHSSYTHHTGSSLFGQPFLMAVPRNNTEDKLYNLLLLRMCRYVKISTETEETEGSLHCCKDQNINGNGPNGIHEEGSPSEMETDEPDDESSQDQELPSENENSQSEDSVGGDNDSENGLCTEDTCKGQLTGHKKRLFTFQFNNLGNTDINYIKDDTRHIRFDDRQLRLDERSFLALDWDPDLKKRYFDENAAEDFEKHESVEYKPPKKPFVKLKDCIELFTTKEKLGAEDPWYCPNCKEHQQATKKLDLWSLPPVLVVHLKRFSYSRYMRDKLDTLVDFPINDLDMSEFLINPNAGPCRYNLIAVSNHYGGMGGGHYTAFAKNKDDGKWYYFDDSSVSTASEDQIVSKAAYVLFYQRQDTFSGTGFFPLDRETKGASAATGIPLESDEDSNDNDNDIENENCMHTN
A digest of the protocol:
as §1

Another assay deals with USP16 (UniProt Q9Y5T5). A digest of the protocol: as §1
Chain of USP16 (Q9Y5T5 whole entry, looked up): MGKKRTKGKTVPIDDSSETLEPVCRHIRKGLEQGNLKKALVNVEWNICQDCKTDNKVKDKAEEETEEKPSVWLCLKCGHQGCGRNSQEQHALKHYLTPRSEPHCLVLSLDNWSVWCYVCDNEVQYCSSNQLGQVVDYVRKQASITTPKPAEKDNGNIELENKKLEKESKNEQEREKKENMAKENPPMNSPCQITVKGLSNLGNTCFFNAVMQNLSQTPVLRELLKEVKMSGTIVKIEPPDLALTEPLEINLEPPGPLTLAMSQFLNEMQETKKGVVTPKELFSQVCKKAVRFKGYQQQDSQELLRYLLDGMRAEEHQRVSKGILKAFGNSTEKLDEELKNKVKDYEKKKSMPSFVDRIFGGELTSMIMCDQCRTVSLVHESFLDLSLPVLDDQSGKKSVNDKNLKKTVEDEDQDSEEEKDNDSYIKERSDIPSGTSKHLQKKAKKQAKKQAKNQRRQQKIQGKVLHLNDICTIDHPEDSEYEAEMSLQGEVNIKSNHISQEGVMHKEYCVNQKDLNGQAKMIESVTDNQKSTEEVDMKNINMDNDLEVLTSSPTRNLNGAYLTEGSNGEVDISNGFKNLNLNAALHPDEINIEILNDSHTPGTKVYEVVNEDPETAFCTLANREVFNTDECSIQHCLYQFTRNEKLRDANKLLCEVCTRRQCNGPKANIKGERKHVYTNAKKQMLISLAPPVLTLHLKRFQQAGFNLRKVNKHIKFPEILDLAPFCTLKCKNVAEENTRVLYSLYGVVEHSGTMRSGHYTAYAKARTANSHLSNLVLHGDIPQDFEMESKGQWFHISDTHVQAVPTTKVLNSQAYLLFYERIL

SMILES strings stand for the structures. A number with no mark means an inactive call.

Chain of USP10 (Q14694 whole entry): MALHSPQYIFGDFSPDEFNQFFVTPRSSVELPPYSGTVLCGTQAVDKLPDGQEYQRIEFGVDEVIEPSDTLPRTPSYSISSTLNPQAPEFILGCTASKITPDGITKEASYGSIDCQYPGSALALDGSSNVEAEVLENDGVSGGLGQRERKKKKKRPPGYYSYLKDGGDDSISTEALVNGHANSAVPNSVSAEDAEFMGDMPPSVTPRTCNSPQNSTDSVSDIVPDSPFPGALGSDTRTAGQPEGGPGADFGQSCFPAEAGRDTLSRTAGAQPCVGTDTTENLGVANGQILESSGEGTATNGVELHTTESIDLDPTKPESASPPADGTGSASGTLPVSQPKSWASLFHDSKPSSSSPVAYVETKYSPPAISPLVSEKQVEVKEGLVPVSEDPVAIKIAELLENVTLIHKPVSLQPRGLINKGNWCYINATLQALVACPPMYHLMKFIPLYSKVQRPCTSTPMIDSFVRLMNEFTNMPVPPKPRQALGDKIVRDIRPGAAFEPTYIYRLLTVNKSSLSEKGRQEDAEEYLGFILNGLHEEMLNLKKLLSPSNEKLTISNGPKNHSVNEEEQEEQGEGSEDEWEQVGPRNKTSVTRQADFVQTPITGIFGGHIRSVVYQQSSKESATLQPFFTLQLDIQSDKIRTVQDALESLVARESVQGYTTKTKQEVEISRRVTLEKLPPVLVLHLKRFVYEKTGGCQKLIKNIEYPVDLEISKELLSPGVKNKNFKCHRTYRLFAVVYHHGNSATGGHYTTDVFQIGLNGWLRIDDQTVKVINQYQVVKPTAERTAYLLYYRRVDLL

As for `Cc1ccc(N(C(=O)CCl)C2C=CS(=O)(=O)C2)cc1` (stereo not given), the “log2 ratio of Biotin-Ahx-Ub-VS probe labelling” value (“log2 ratio” below) in the assay with OTUD6B is 0.181; with OTUD7B it was -0.0624; with PRPF8, 0.0782; in the assay with PSMD7 it was -0.0467; with UCHL1, -1.28 (active); with UCHL3 it was 0.419. Besides, the “log2 ratio” value in the assay with UCHL5 is -0.13; with USP10 it was -0.0181; with USP15, -0.145; in the assay with USP16, 0.19.

Regarding `O=C(CCl)N1CCOCC1C1CC1` (stereo not given), the “log2 ratio” value with OTUD6B was -0.211; with OTUD7B, -0.512; in the assay with PRPF8, -0.182; with PSMD7 it was -0.142; in the assay with UCHL1, -1.92 (active); in the assay with UCHL3, 0.225. In addition, the “log2 ratio” value with UCHL5 is -0.257; with USP10, -0.0983; in the assay with USP15 it was -0.122; in the assay with USP16, -0.345.

Turning to `Cc1cccc(N(CCC#N)C(=O)CCl)c1C`, the “log2 ratio” value in the assay with OTUD6B was 0.027; with OTUD7B, -1.2 (active); in the assay with PRPF8 it was 0.241; in the assay with PSMD7, 0.0381; with UCHL1, -1.09 (active); with UCHL3, 0.389. Further, the “log2 ratio” value was -0.0436 in the assay with UCHL5, -0.0111 with USP10, -0.0542 in the assay with USP15 and -0.0303 with USP16.

For `O=C(CCl)Nc1ccc(Cl)c(F)c1`, the “log2 ratio” value in the assay with OTUD6B was -0.448; with OTUD7B, -1.15 (active); with PRPF8 it was 0.0807; with PSMD7 it was -0.221; with UCHL1 it was -1.36 (active); with UCHL3, -0.216. Also, the “log2 ratio” value in the assay with UCHL5 is -0.398; with USP10, -0.142; with USP15 it was -0.331; with USP16, 0.323.

On to `O=C(CCl)N1CCC(C(O)c2ccc(F)cc2)CC1` (stereo not given), for which the “log2 ratio” value was 0.0694 with OTUD6B; -0.134 in the assay with OTUD7B; -0.0885 with PRPF8; -0.0381 in the assay with PSMD7; -1.31 (active) with UCHL1; 0.426 with UCHL3. In addition, the “log2 ratio” value with UCHL5 was 0.12; with USP10 it was -0.257; with USP15 it was 0.278; with USP16 it was 0.191.

Consider `O=C(CCl)N1CCc2nc[nH]c2C1c1ccc(Cl)cc1` (stereo not given), for which the “log2 ratio” value is -0.263 in the assay with OTUD6B; -1.05 (active) with OTUD7B; -0.0118 with PRPF8; -0.165 in the assay with PSMD7; -0.466 with UCHL1; 0.28 in the assay with UCHL3. Further, the “log2 ratio” value with UCHL5 is -0.221; with USP10, -0.161; in the assay with USP15, -0.182; with USP16, -0.287.

In the case of `O=C(CCl)NCc1noc(C2CC2)n1`, the “log2 ratio” value with OTUD6B was -0.344; in the assay with OTUD7B, -0.572; with PRPF8 it was -0.106; in the assay with PSMD7, -0.219; with UCHL1, -1.67 (active); with UCHL3 it was 0.307. Also, the “log2 ratio” value in the assay with UCHL5 was -0.363; with USP10 it was -0.164; in the assay with USP15, -0.193; with USP16, -0.127.
